# Screening results as filed in PubChem BioAssay.
# 697 NFkB inh – inhibitors of the PMA/ionomycin-induced NF-kB reporter in 697 B cells | 697 B-cell NF-kB luciferase reporter, 16 h | inhibition, % at 4 µM | 330,000 compounds, 0.33% hits | AID 435022; in the data active = inhibition above about 35%
# KLF5 inh – inhibitors of KLF5 expression; DLD-1 KLF5 promoter-luciferase reporter, luminescence; 290,000 compounds, 0.23% hits; AID 1700; inhibition, % at 5 µM;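 active = inhibition above a per-plate limit of that plate's mean compound inhibition plus 3 SD, cut at about 60% in these data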;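 also: 0% = DMSO wells and 100% = LY294002 at 200 µM; higher means less KLF5 promoter-driven luciferase light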
# aSyn 5UTR inh – MLPCN primary screen, SNCA 5' untranslated region. AID 1813. alpha-synuclein 5'UTR reporter, inhibitor activity. 300,000 compounds, 0.82% hits. inhibition, % (tested at 7.5 µM); in the data active = inhibition above about 60%; inconclusive = no clear call, values can overlap the other calls;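 also: H4 neuroglioblastoma cells stably carrying SNCA 5'UTR luciferase fusion; 0% = DMSO wells and 100% = positive control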
# Jurkat NFkB inh – lowers PMA/ionomycin-induced NF-kB signal in Jurkat cells. PMA/ionomycin-induced NF-kB luciferase reporter, luminescence. inhibition, % at 4 µM. 330,000 compounds, 0.53% hits. AID 435003; in the data active = inhibition above about 50%
# Gli-Sufu antag – Gli-Sufu pathway antagonism; Sufu-KO-LIGHT fibroblasts, Gli luciferase reporter luminescence; inhibition, % at 5 µM; 340,000 compounds, 0.74% hits; AID 588413;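 active = inhibition above about 55%, limit read from the data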;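 also: 0% = DMSO-treated cells and 100% = wells with medium but no cells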
# Mdm2 MdmX PPI – human Mdm2/MdmX binding inhibition; AID 485346; SaOS-2 split-luciferase Mdm2/MdmX complementation, luminescence; O15151+Q00987; 330,000 compounds, 3% hits; inhibition, % at 8 µM;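 active = inhibition of at least 50% at 8 µM in the primary screen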
# Mdm2 MdmX conf – confirmation of human Mdm2/MdmX interaction inhibitors. shares compounds with Mdm2 MdmX PPI. Mdm2-MdmX binding, luminescent assay. inhibition, % at 8 µM. 10,000 compounds, 55% hits. AID 489028; in the data active = inhibition above about 40%
# Full FLuc ctr – inhibits full-length luciferase, flagging false Mdm2/MdmX hits; shares compounds with Mdm2 MdmX PPI; SaOS-2 full-length luciferase counterscreen, luminescence; inhibition, % at 8 µM; 6,200 compounds, 77% hits; AID 504607;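 active = mean inhibition at 8 µM reaching about 37%, which flags the compound as non-specific, limit read from the data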;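 also: p53-null SaOS-2 cells with luciferase driven by a doxycycline-inducible promoter; compound on cells about two nights before reading with doxycycline added after day one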
# * marks the source's active call; other numbers are inactive results; ? = inconclusive; . = not tested or not shown. A selection: hits, their analogues and other compounds. The true share with any hit is near 4.1%.
SMILES,697 NFkB inh,KLF5 inh,aSyn 5UTR inh,Jurkat NFkB inh,Gli-Sufu antag,Mdm2 MdmX PPI,Mdm2 MdmX conf,others
COc1ccc(NC(=O)c2cccc(S(=O)(=O)NCc3ccccc3)c2)cc1S(N)(=O)=O,6,.,.,19,-1,10,.,
Cc1csc(Nc2nc(N)c(C(=O)Nc3cc(Cl)ccc3F)o2)n1,2,-23,-53,-28,3,55*,9,
O=C(Nc1cnccn1)Nc1cccc(Cl)c1Cl,-18,-5,-22,-4,-12,77*,68*,Full FLuc ctr=105*
CCC(=O)Nc1nc(NCc2ccccc2OC)n(-c2ccccc2)n1,5,-10,6,2,10,20,.,
Cc1ccc(OCCCC(=O)Nc2nc3ccccc3[nH]2)cc1,5,-35,-55,-2,20,-1,.,
Cc1ccccc1Nc1nnc(SCC(=O)NC(=O)Nc2ccc3c(c2)OCCO3)s1,-34,-50,-86,-9,.,33,.,
CN1CCN(c2ccc(S(=O)(=O)N3CCOCC3)cc2NC(=O)COc2ccc(C#N)cc2)CC1,.,.,.,.,2,.,.,
COc1ccc(-c2sc3ccc(OC)cc3c2C#Cc2cncn2C)cc1,-39,.,.,-25,-1,54*,19,
COc1ccc(C(=O)C2CCCN(S(=O)(=O)c3ccc(C(C)=O)cc3)C2)c(C)c1 (stereo not given),-34,-37,3,7,35,6,.,
Cc1onc(-c2ccccc2)c1C(=O)Nc1ncc([N+](=O)[O-])s1,2,-8,-8,13,36,73*,38,Full FLuc ctr=59*
O=C(Nc1ccccc1)c1nc[nH]c1C(=O)NCCNC(=O)c1[nH]cnc1C(=O)Nc1ccccc1,24,.,.,13,1,47,.,
COc1ccc(C(CNC(=O)C(=O)Nc2ccc3c(c2)OCCO3)N2CCN(C)CC2)cc1 (stereo not given),12,.,-3,-5,4,28,.,
O=C(COC(=O)COc1ccc(Cl)cc1Cl)NC1CCS(=O)(=O)C1 (stereo not given),7,.,.,1,-2,-19,.,
CSc1nn2c(C(F)(F)F)cc(C(F)(F)F)nc2c1C(N)=O,7,-11,16,8,-1,8,.,
O=C(NCc1ccco1)/C(=C/c1ccc(C(F)(F)F)cc1)c1nc2ccccc2[nH]1,-47,-41,-94,-37,2,21,.,
COc1ccccc1OC(C)C(=O)Nc1nc(-c2ccc(S(=O)(=O)N3CCOCC3)cc2)cs1 (stereo not given),-49,-26,31,-8,19,23,.,
C[C@@]12CCC=C[C@H]1[C@H](c1ccc3ccccc3c1Br)N(Cc1ccccc1)C2=O,-2,.,5,7,2,50*,9,
O=C(Nc1cccc(C(F)(F)F)c1)c1cccnc1,12,-11,14,-12,10,-30,.,
COc1ccc(Cl)cc1NCC(=O)Nc1ccc(OC)c(S(=O)(=O)N2CCCCC2)c1,5,.,.,5,-4,7,.,
Cc1noc(C)c1NC(=O)N(C)C[C@H]1Oc2ccc(NC(=O)Cn3cnnn3)cc2C(=O)N([C@H](C)CO)C[C@@H]1C,13,.,.,14,-2,2,.,
O=C(Nc1cccc(-n2cnnn2)c1)c1ccc(OC(F)(F)F)cc1,4,-7,11,-2,1,11,.,
Cc1ccc(C)c(C(=O)CN2C(=O)c3ccccc3C2=O)c1,6,-34,5,14,23,-1,.,
O=C(O)c1ccc(-c2sc(Nc3ccccc3)n[n+]2-c2ccc(F)cc2)cc1,20,-3,-13,8,-5,18,.,
CCCCn1c(=O)[nH]c(=O)c2c1nc(CN1C(=O)c3ccccc3S1(=O)=O)n2CCC,-11,-24,-1,20,-5,-13,.,
CC(=O)N1CC(=O)N=C1SCC(=O)Nc1nc(-c2ccccc2)c(-c2ccccc2)s1,23,-7,-40,2,2,57*,10,
SMILES,697 NFkB inh,KLF5 inh,aSyn 5UTR inh,Jurkat NFkB inh,Gli-Sufu antag,Mdm2 MdmX PPI,Mdm2 MdmX conf,others
CCN1CCN(CCNC(=O)C2CCCN(Cc3nc(-c4cccc(Cl)c4)oc3C)C2)CC1 (stereo not given),-18,-3,-12,9,19,63*,32,
CCOc1ccc(NC(=O)CN(C)C(=O)c2cc(-c3ccc(OC)cc3)nc3ccccc23)cc1OCC,21,.,-29,21,3,71*,46*,Full FLuc ctr=75*
O=C1c2ccccc2NC(c2ccc(-c3ccc(Br)cc3)o2)N1O (stereo not given),-12,-20,41,-1,-2,73*,56*,Full FLuc ctr=31
COc1ccc(Nc2nc(Nc3ccc(OC)cc3OC)nc(N3CCN(C)CC3)n2)c(OC)c1,10,-10,-17,10,6,51*,21,
CCOC(=O)c1ccc(N=c2sc(C(=O)OC)cc(=O)n2CCCN2CCOCC2)cc1,4,-11,-28,0,12,12,.,
COc1ccc(OCC(=O)Nc2ccc3c(c2)nc(CCN2CCC(C)CC2)n3C)cc1,-4,-8,14,-17,18,9,.,
COC(=O)COc1ccc(/C=C2/SC(=O)N(CC(=O)N3CCCC3)C2=O)cc1Br,2,-18,-1,-15,-5,56*,11,
Cc1cc(NC(=O)CN2CCC(C)CC2)no1,7,-15,-3,9,-1,10,.,
OCCN1CCN(c2ncnc3c2c(-c2ccccc2)cn3-c2ccc(Br)cc2)CC1,16,-3,-4,14,5,55*,24,
COc1ccccc1-c1cc(C(F)(F)F)nc(S(=O)(=O)CCCC(=O)NC(C)C)n1,-128,17,-46,32,2,100*,97*,Full FLuc ctr=31
C(=C\c1ccccc1)/C=N/Nc1nc(N2CCCCC2)nc(N2CCCCC2)n1,3,8,-27,1,0,57*,16,
CC(=O)Nc1ccc(S(=O)(=O)NCC(=O)Nc2ccc3c(c2)OCO3)cc1,15,.,.,-1,-9,16,.,
CC(C)CCNC(=O)C(c1ccncc1)N(Cc1cccs1)C(=O)Cn1nnc(-c2ccc(F)cc2)n1 (stereo not given),-47,-6,29,5,5,68*,60*,Full FLuc ctr=26
COCCn1c(SCC(=O)N2CC(=O)Nc3ccccc32)nc2ccccc21,0,2,-24,-6,3,-1,.,
COC(=O)[C@@]12CCCCN1[C@H](c1ccc(-c3cccc(Cl)c3)cc1)[C@@H]1C(=O)N(C)C(=O)[C@@H]12,-2,.,.,5,4,78*,31,
COc1ccc(CC2(CO)COc3ccccc3C2=O)cc1 (stereo not given),-11,.,-64,34,-7,51*,39,Full FLuc ctr=85*
CCN1CCN(c2ncc(C(=O)Nc3cc(Cl)ccc3OC)c3ccccc23)CC1,-9,5,-38,19,24,54*,3,
CC(C)N1C(=O)/C(=C/c2nc3ccccc3c(=O)n2-c2ccccc2)c2ccccc21,-28,-11,-66,8,12,78*,54*,Full FLuc ctr=37*
